Laboratory results published in PubChem BioAssay AID2284099 (EPA ToxCast).
The source made the active and inactive calls. Rule for the calls: active = hit-call score of the fitted dose curve at least 0.9, where 1 is the maximum; inactive = score below 0.9.

Each compound was assayed against human JAK2 Tyrosine Kinase, JAK2 (gene 3717) (UniProt O60674) (assay: ERF_FR_ENZ_hJAK2: Eurofins (ERF) Enzymatic Radiometric [Km ATP] KinaseProfiler LeadHunter Assay for human JAK2 Tyrosine Kinase).
human JAK2 Tyrosine Kinase, JAK2 (gene 3717), sequence (O60674 whole entry, looked up): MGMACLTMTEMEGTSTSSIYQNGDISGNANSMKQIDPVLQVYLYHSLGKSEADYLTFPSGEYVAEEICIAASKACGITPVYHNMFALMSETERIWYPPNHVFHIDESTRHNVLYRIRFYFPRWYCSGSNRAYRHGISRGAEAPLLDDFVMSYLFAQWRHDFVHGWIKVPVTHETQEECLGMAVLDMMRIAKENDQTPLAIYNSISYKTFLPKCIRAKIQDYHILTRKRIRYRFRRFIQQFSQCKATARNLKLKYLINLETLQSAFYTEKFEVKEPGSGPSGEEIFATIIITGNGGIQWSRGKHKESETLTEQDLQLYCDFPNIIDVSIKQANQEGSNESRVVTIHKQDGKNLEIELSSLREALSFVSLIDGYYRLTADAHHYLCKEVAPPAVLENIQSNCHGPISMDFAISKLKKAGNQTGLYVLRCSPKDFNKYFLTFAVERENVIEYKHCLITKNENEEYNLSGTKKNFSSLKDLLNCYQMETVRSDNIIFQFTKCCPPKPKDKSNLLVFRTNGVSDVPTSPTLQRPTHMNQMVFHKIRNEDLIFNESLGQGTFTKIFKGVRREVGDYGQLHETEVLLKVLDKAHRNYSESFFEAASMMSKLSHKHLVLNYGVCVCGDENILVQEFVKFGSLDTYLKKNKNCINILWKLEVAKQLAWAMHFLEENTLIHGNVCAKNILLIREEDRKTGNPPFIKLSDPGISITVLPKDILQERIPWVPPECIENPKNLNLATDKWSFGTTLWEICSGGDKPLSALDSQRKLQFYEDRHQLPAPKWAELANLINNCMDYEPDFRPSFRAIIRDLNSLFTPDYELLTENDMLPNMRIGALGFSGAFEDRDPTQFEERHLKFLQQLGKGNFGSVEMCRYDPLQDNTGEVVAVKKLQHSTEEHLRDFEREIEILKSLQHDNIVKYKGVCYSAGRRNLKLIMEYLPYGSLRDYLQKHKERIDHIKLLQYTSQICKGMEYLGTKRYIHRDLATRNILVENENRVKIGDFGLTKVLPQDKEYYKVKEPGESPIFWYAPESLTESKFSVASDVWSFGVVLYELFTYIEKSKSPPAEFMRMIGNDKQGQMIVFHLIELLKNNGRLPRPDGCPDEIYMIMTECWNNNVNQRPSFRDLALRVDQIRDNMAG
Protocol: ERF_FR_ENZ_hJAK2 is a biochemical, single-readout assay that uses extracted gene-proteins in a cell-free assay. Measurements were taken 1 hour after chemical dosing in a 96-well plate. See JAK2 Human TK Kinase Enzymatic LANCE Assay [Km ATP], Cerep.ERF_FR_ENZ_hJAK2 is an assay component calculated from the ERF_FR_ENZ_hJAK2 assay. It is designed to measure enzyme activity using a type of enzyme reporter as detected by fluorescence intensity with LANCE technology.Data from the assay component ERF_FR_ENZ_hJAK2 was analyzed at the assay endpoint, ERF_FR_ENZ_hJAK2, in the positive analysis fitting direction relative to DMSO as the negative control and baseline of activity. Using a type of enzyme reporter, loss-of-signal activity can be used to understand changes in enzymatic activity as they relate to gene JAK2. To generalize the intended target to other relatable targets, this assay endpoint is annotated to the kinase intended target family, where the subfamily is non-receptor tyrosine kinase.
JAK2 (h) is incubated with 8 mM MOPS pH 7.0, 0.2 mM EDTA, 100 uM […], 10 mM MgAcetate and [gamma-33P]-ATP (specific activity and concentration as required). The reaction is initiated by the addition of the Mg/ATP mix. After incubation for 40 minutes at room temperature, the reaction is stopped by the addition of phosphoric acid to a concentration of 0.5%. […]
In the case of `O=C(/C=C/c1ccc(O)cc1)CC(=O)/C=C/c1ccc(O)cc1`, the AC50 is reported as 2510 nM (active).
